Measured values as given in PubChem BioAssay (EPA / NIEHS).
Values joined by “and” are separate entries in the source; they are usually repeats but may differ in a detail not shown here. Equal entries are not always repeated. Active and inactive are the calls of the source. Rule for the calls: active = hit-call score of the fitted dose curve at least 0.9, where 1 is the maximum; inactive = score below 0.9.

The compounds below were run on TIMP metallopeptidase inhibitor 2 (TIMP2), TIMP2 (gene 7077) (assay: BSK_KF3CT_TIMP2: BioMAP Diversity Plus: KF3CT Assay for TIMP metallopeptidase inhibitor 2 (TIMP2) Biomarker Activity (AID 2283071)). Conditions: primary human keratinocytes with fibroblasts; actives raise or lower the signal.
Method in brief: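 ELISA readout of TIMP-2 in keratinocyte plus foreskin fibroblast co-cultures (human skin primary cells), 24 h post-dose. Gain or loss of signal fitted relative to DMSO.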

Row | SMILES | outcome | AC50
1 | O=C(Nc1ccccc1)Nc1ccnc(Cl)c1 | inactive | 
2 | CCCCC(CC)COC(=O)c1ccccc1C(=O)OCC(CC)CCCC (configuration not stated) | inactive | 
3 | O=C(O)COc1nc(Cl)c(Cl)cc1Cl | inactive | 
4 | Cc1ccc(-c2c(Cl)nc(C#N)n2S(=O)(=O)N(C)C)cc1 | inactive | 
5 | Fc1ccc(Oc2ccnc3cc(Cl)cc(Cl)c23)cc1 | inactive | 
6 | CN(C)C(=S)SSC(=S)N(C)C |  | 6.4 µM (active)
7 | C=CC1(C)OC(=O)N(c2cc(Cl)cc(Cl)c2)C1=O (configuration not stated) | inactive | 
8 | COc1nc(NC(C)C)nc(NC(C)C)n1 | inactive | 
9 | OC(c1ccc(Cl)cc1)(c1cncnc1)c1ccccc1Cl (configuration not stated) | inactive | 
10 | CC(C)Oc1cc(-n2nc(C(C)(C)C)oc2=O)c(Cl)cc1Cl | inactive | 
11 | CC1COC(Cn2cncn2)(c2ccc(Oc3ccc(Cl)cc3)cc2Cl)O1 (configuration not stated) |  | 26.7 µM (active)
12 | CCCC1COC(Cn2cncn2)(c2ccc(Cl)cc2Cl)O1 (configuration not stated) | inactive | 
13 | Oc1ccccc1-c1ccccc1 | inactive | 
14 | COC(=O)c1ccccc1C(=O)OC | inactive | 
15 | N#Cc1cc(Br)c(O)c(Br)c1 | inactive | 
16 | CCNc1nc(Cl)nc(NC(C)C)n1 | inactive | 
17 | N#CC(CCc1ccc(Cl)cc1)(Cn1cncn1)c1ccccc1 (configuration not stated) | inactive | 
18 | COP(=S)(OC)Oc1nc(Cl)c(Cl)cc1Cl | inactive | 
19 | CNC(=S)S | inactive | 
20 | CCCCNC(=O)OCC#CI |  | 32.5 µM (active) and 20.4 µM (active)
21 | CS/C(C)=N/OC(=O)N(C)SN(C)C(=O)O/N=C(\C)SC |  | 14.5 µM (active)
22 | CCCCNC(=O)n1c(NC(=O)OC)nc2ccccc21 | inactive | 
23 | COc1ccc(C(c2ccc(OC)cc2)C(Cl)(Cl)Cl)cc1 | inactive | 
24 | CCNc1nc(Cl)nc(NCC)n1 | inactive | 
25 | CCOc1cc(Oc2ccc(C(F)(F)F)cc2Cl)ccc1[N+](=O)[O-] | inactive | 
26 | CO/C=C(/C(=O)OC)c1ccccc1Oc1cc(Oc2ccccc2C#N)ncn1 | inactive | 
27 | C=CCC1=C(C)[C@@H](OC(=O)[C@@H]2[C@@H](C=C(C)C)C2(C)C)CC1=O | inactive | 
